# Results: PubChem BioAssay (NCI)
# Where “and” joins values, the source holds several entries; their conditions need not be identical. Identical values can stand only once. About 83,000 compounds went through this panel and 20% of them were active in at least one assay; those are over-represented in the sample as a whole.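 How to read the values: 0–100, growth inhibition (40 = 60% inhibited); 0, no net growth; -100 to 0, cell death (-40 = 40% of starting cells died; -100 = all dead).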 Calls of active or inactive are those of the source. The calls were made as follows: active = growth percent below 10; inactive = the rest.
# Assays:
# Assay in all cases: NCI-60 one-dose screen, 48 h (100 = growth as untreated, 0 = no growth, -100 = all killed)
# NCI-H23 lung = test system: NCI-H23 lung
# NCI-H226 lung = test system: NCI-H226 lung
# NCI-H322M lung = test system: NCI-H322M lung
# HOP-62 NSCLC = test system: HOP-62 NSCLC
# NCI-H460 lung = test system: NCI-H460 lung
# HOP-92 NSCLC = test system: HOP-92 NSCLC
# NCI-H522 lung = test system: NCI-H522 lung
# A549/ATCC NSCLC = test system: A549/ATCC NSCLC
# 786-0 renal = test system: 786-0 renal
# COLO 205 colon = test system: COLO 205 colon
# DU-145 prostate = test system: DU-145 prostate
# K-562 leukemia = test system: K-562 leukemia
# MALME-3M melanoma = test system: MALME-3M melanoma
# MDA-MB-231 breast = test system: MDA-MB-231 breast
# RXF 393 renal = test system: RXF 393 renal
# SF-268 CNS = test system: SF-268 CNS
# SF-295 CNS = test system: SF-295 CNS
# SF-539 CNS = test system: SF-539 CNS
# UACC-257 melanoma = test system: UACC-257 melanoma
# M14 melanoma = test system: M14 melanoma
compound,measurement,setting,value
O=C(O)C1C2C=CC(C2)C1C(=O)O (stereo not given),growth,NCI-H23 lung; 10 µM unless noted,104% (inactive) and 30.6% (inactive) and 111% (inactive)
same,growth,NCI-H226 lung; 10 µM unless noted,105% (inactive) and 38.6% (inactive) and 91.2% (inactive)
same,growth,NCI-H322M lung; 10 µM unless noted,99.3% (inactive) and 38.9% (inactive) and 104% (inactive)
same,growth,HOP-62 NSCLC; 10 µM unless noted,114% (inactive) and 30.1% (inactive) and 92.8% (inactive)
same,growth,NCI-H460 lung; 10 µM unless noted,104% (inactive) and 13.9% (inactive) and 105% (inactive)
same,growth,HOP-92 NSCLC; 10 µM unless noted,98.6% (inactive) and 98.2% (inactive)
same,growth,NCI-H522 lung; 10 µM unless noted,87.1% (inactive) and 102% (inactive)
same,growth,A549/ATCC NSCLC; 10 µM unless noted,93.5% (inactive) and 13.4% (inactive) and 97.7% (inactive)
same,growth,786-0 renal; 10 µM unless noted,105% (inactive) and 28.3% (inactive) and 104% (inactive)
same,growth,COLO 205 colon; 10 µM unless noted,115% (inactive) and 46.9% (inactive) and 118% (inactive)
same,growth,DU-145 prostate; 10 µM unless noted,113% (inactive) and 33% (inactive) and 117% (inactive)
same,growth,K-562 leukemia; 10 µM unless noted,107% (inactive) and 21.5% (inactive) and 95.5% (inactive)
same,growth,MALME-3M melanoma; 10 µM unless noted,109% (inactive) and 70% (inactive)
same,growth,MDA-MB-231 breast; 10 µM unless noted,101% (inactive) and 66.9% (inactive) and 124% (inactive)
same,growth,RXF 393 renal; 10 µM unless noted,116% (inactive) and 38.8% (inactive) and 96.9% (inactive)
same,growth,SF-268 CNS; 10 µM unless noted,115% (inactive) and 38.7% (inactive) and 105% (inactive)
same,growth,SF-295 CNS; 10 µM unless noted,101% (inactive) and 9.77% (active)
same,growth,SF-539 CNS; 10 µM unless noted,113% (inactive) and 27.8% (inactive) and 99.6% (inactive)
same,growth,UACC-257 melanoma; 10 µM unless noted,99.8% (inactive) and 35.6% (inactive) and 97.9% (inactive)
same,growth,M14 melanoma; 10 µM unless noted,115% (inactive) and 39.1% (inactive) and 105% (inactive)
Cc1cc(C)c(N)c(Br)c1,growth,NCI-H23 lung; 10 µM unless noted,101% (inactive) and 83.8% (inactive)
same,growth,NCI-H226 lung; 10 µM unless noted,106% (inactive)
same,growth,NCI-H322M lung; 10 µM unless noted,130% (inactive) and 105% (inactive)
same,growth,HOP-62 NSCLC; 10 µM unless noted,92.6% (inactive) and 165% (inactive)
same,growth,NCI-H460 lung; 10 µM unless noted,114% (inactive) and 101% (inactive)
same,growth,HOP-92 NSCLC; 10 µM unless noted,82.2% (inactive)
same,growth,NCI-H522 lung; 10 µM unless noted,95.2% (inactive) and 87.9% (inactive)
same,growth,A549/ATCC NSCLC; 10 µM unless noted,104% (inactive) and 106% (inactive)
same,growth,786-0 renal; 10 µM unless noted,102% (inactive) and 93.6% (inactive)
same,growth,COLO 205 colon; 10 µM unless noted,102% (inactive) and 105% (inactive)
same,growth,DU-145 prostate; 10 µM unless noted,122% (inactive) and 109% (inactive)
same,growth,K-562 leukemia; 10 µM unless noted,107% (inactive) and 96.5% (inactive)
same,growth,MALME-3M melanoma; 10 µM unless noted,105% (inactive) and 95.4% (inactive)
same,growth,MDA-MB-231 breast; 10 µM unless noted,112% (inactive) and 98.8% (inactive)
same,growth,RXF 393 renal; 10 µM unless noted,116% (inactive) and 103% (inactive)
same,growth,SF-268 CNS; 10 µM unless noted,105% (inactive) and 103% (inactive)
same,growth,SF-295 CNS; 10 µM unless noted,127% (inactive) and 110% (inactive)
same,growth,SF-539 CNS; 10 µM unless noted,108% (inactive) and 92.9% (inactive)
same,growth,UACC-257 melanoma; 10 µM unless noted,106% (inactive) and 105% (inactive)
same,growth,M14 melanoma; 10 µM unless noted,103% (inactive)
O=C(O)c1sccc1O,growth,NCI-H23 lung; 10 µM,80.1% (inactive)
same,growth,NCI-H23 lung; 100 µM,37.2% (inactive)
same,growth,NCI-H226 lung; 10 µM,89.2% (inactive)
same,growth,NCI-H226 lung; 100 µM,74.1% (inactive)
same,growth,NCI-H322M lung; 10 µM,87.5% (inactive)
same,growth,NCI-H322M lung; 100 µM,50.9% (inactive)
same,growth,HOP-62 NSCLC; 10 µM,102% (inactive)
same,growth,HOP-62 NSCLC; 100 µM,34.1% (inactive)
same,growth,NCI-H460 lung; 10 µM,91.2% (inactive)
same,growth,NCI-H460 lung; 100 µM,30.1% (inactive)
same,growth,HOP-92 NSCLC; 10 µM,66.9% (inactive)
same,growth,HOP-92 NSCLC; 100 µM,26.9% (inactive)
same,growth,NCI-H522 lung; 10 µM,64.5% (inactive)
same,growth,NCI-H522 lung; 100 µM,-32.6% (active)
same,growth,A549/ATCC NSCLC; 10 µM,82.5% (inactive)
same,growth,A549/ATCC NSCLC; 100 µM,38.8% (inactive)
same,growth,786-0 renal; 10 µM,99.1% (inactive)
same,growth,786-0 renal; 100 µM,47.6% (inactive)
same,growth,COLO 205 colon; 10 µM,111% (inactive)
same,growth,COLO 205 colon; 100 µM,84.6% (inactive)
same,growth,DU-145 prostate; 10 µM,83.1% (inactive)
same,growth,DU-145 prostate; 100 µM,40.3% (inactive)
same,growth,K-562 leukemia; 10 µM,60.5% (inactive)
same,growth,K-562 leukemia; 100 µM,5.69% (active)
same,growth,MALME-3M melanoma; 10 µM,103% (inactive)
same,growth,MALME-3M melanoma; 100 µM,78.8% (inactive)
same,growth,MDA-MB-231 breast; 10 µM,40.8% (inactive)
same,growth,MDA-MB-231 breast; 100 µM,27.7% (inactive)
same,growth,RXF 393 renal; 10 µM,84.6% (inactive)
same,growth,RXF 393 renal; 100 µM,52.1% (inactive)
same,growth,SF-268 CNS; 10 µM,71.6% (inactive)
same,growth,SF-268 CNS; 100 µM,26% (inactive)
same,growth,SF-295 CNS; 10 µM,76.6% (inactive)
same,growth,SF-295 CNS; 100 µM,31.2% (inactive)
same,growth,SF-539 CNS; 10 µM,85.4% (inactive)
same,growth,SF-539 CNS; 100 µM,23.5% (inactive)
same,growth,UACC-257 melanoma; 10 µM,85.3% (inactive)
same,growth,UACC-257 melanoma; 100 µM,51.5% (inactive)
same,growth,M14 melanoma; 10 µM,85.5% (inactive)
same,growth,M14 melanoma; 100 µM,7.02% (active)
OCCN1CCN(CCCN2c3ccccc3Sc3ccc(Cl)cc32)CC1,growth,NCI-H23 lung; 10 µM unless noted,66.4% (inactive) and 80.2% (inactive)
same,growth,NCI-H226 lung; 10 µM unless noted,96% (inactive) and 110% (inactive)
same,growth,NCI-H322M lung; 10 µM unless noted,64.2% (inactive) and 77.5% (inactive)
same,growth,HOP-62 NSCLC; 10 µM unless noted,61.4% (inactive) and 93.4% (inactive)
same,growth,NCI-H460 lung; 10 µM unless noted,64.3% (inactive) and 85.1% (inactive)
same,growth,HOP-92 NSCLC; 10 µM unless noted,-2.25% (active)
same,growth,NCI-H522 lung; 10 µM unless noted,40.5% (inactive) and 57.5% (inactive)
same,growth,A549/ATCC NSCLC; 10 µM unless noted,69.8% (inactive) and 93.3% (inactive)
same,growth,786-0 renal; 10 µM unless noted,53.3% (inactive) and 71.3% (inactive)
same,growth,COLO 205 colon; 10 µM unless noted,-70.1% (active) and 73.3% (inactive)
same,growth,DU-145 prostate; 10 µM unless noted,97.3% (inactive) and 95.7% (inactive)
same,growth,K-562 leukemia; 10 µM unless noted,13% (inactive) and 22.7% (inactive)
same,growth,MALME-3M melanoma; 10 µM unless noted,16.5% (inactive) and 67.3% (inactive)
same,growth,MDA-MB-231 breast; 10 µM unless noted,12.2% (inactive) and 81.6% (inactive)
same,growth,RXF 393 renal; 10 µM unless noted,56.1% (inactive) and 55.3% (inactive)
same,growth,SF-268 CNS; 10 µM unless noted,80.8% (inactive) and 71.9% (inactive)
same,growth,SF-295 CNS; 10 µM unless noted,52.4% (inactive) and 67.9% (inactive)
same,growth,SF-539 CNS; 10 µM unless noted,80.2% (inactive) and 83.4% (inactive)
same,growth,UACC-257 melanoma; 10 µM unless noted,-43% (active) and -5.63% (active)
same,growth,M14 melanoma; 10 µM unless noted,-76.7% (active) and 50.1% (inactive)
